In paper PMC5540273 (PLoS ONE, 2017):

Assays:
Settings in all cases: concentration: 1 μM, replicates: in singlicate; n = 1
MEK5 = test system: T1, MEK5
T1 construct: gene MAP2K5

MEK6 = test system: T2, MEK6
T2 construct: gene MAP2K6

MELK = test system: MELK
MERTK = test system: MERTK
MET = test system: MET
MINK = test system: T3, MINK
T3 construct: gene MINK1

MKK7 = test system: MKK7
MKNK1 = test system: MKNK1
MKNK2 = test system: MKNK2
MLCK = test system: T4, MLCK
T4 construct: gene MYLK3
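Further: KINOMEscan kinase panel screen.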

| Compound | %Inh (MEK5) | %Inh (MEK6) | %Inh (MELK) | %Inh (MERTK) | %Inh (MET) | %Inh (MINK) | %Inh (MKK7) | %Inh (MKNK1) | %Inh (MKNK2) | %Inh (MLCK) |
| --- | --- | --- | --- | --- | --- | --- | --- | --- | --- | --- |
| COc1cccc(CC(=O)N2CCc3cc(-c4cn(C)c5ncnc(N)c45)ccc32)c1 [GSK2608899] | 99.7% | 0% | 13% | 75% | 75% | 19% | 0% | 9% | 14% | 10% |
| CC(C)c1nc(-c2cccc(NS(=O)(=O)c3c(F)cccc3F)c2)c(-c2ccnc(Nc3ccc(N4CCOCC4)nc3)n2)s1.Cl [GSK1723980] | 99.9% | 37% | 47% | 50% | 42% | 17% | 0% | 10% | 98.8% | 0% |
| O=C(Nc1c(F)cccc1F)c1cc(C(=O)c2ccccc2F)c[nH]1 [GSK1326180] | 20% | 0% | 0% | 18% | 0% | 47% | 0% | 10% | 0% | 2% |
| Cc1cccc(Nc2nc(NCCN)ncc2C(N)=O)c1 [GSK1292139] | 99.2% | 19% | 1% | 3% | 29% | 87% | 0% | 13% | 15% | 14% |
| COc1cc(Nc2nccc(N3CCC(NS(=O)(=O)c4ccc(NC(C)=O)cc4)CC3)n2)cc(OC)c1OC [GSK1379825] | 88% | 24% | 19% | 38% | 0% | 0% | 15% | 0% | 83% | 0% |
| CN(C)CCNS(=O)(=O)c1ccc(-c2ccnc3[nH]ccc23)cc1 [GSK977620] | 71% | 100% | 92.6% | 72% | 0% | 4% | 6% | 0% | 77% | 18% |
| N#CC1(c2cccc(C(=O)Nc3cccc(Oc4ccc5nc(NC(=O)C6CC6)sc5n4)c3)c2)CC1 | 99.1% | 18% | 1% | 80% | 2% | 54% | 0% | 40% | 0% | 36% |
| Cc1ccc(NC(=O)c2cccc(N3CCCCC3)c2)cc1-c1ccc(C(=O)NCC2CC2)cc1 [GSK1917008] | 20% | 35% | 0% | 18% | 0% | 0% | 0% | 10% | 18% | 0% |
| Nc1ncnc2scc(-c3ccc(NC(=O)Cc4cc(F)ccc4F)cc3)c12.O=C(O)C(F)(F)F [SB-731254-M] | 99.7% | 11% | 4% | 14% | 0% | 35% | 0% | 0% | 47% | 60% |
| O=C(O)C(F)(F)F.O=c1[nH]ccc2nc(N[C@@H]3CCNC3)nc(Nc3cc(Cl)cc(Cl)c3)c12 [GSK2188764] | 100% | 34% | 100% | 51% | 0% | 97.6% | 20% | 0% | 14% | 99.1% |
| Cc1ccc(C)c(NC(=O)Nc2ccc(C)c(-c3ccc(C(=O)Nc4ccncc4)cc3)c2)c1 [GSK1398473] | 3% | 0% | 81% | 22% | 0% | 6% | 0% | 0% | 4% | 0% |
| COC(=O)Nc1nc2cc(Oc3ccc(NC(=O)Nc4cccc(SC)c4)cc3)ccc2[nH]1.Cl [GW697999] | 55% | 0% | 0% | 89% | 21% | 23% | 0% | 32% | 65% | 0% |
| Cc1cc(-c2c(-c3ccc(F)cc3)ncn2CCCN2CCOCC2)nc(N)n1 [SB-222517] | 26% | 29% | 0% | 0% | 0% | 15% | 0% | 0% | 0% | 0% |
| CS(=O)(=O)c1cccc(CNc2nc(Nc3ccc4c(c3)CCC(=O)N4)ncc2C(F)(F)F)c1 | 48% | 0% | 26% | 56% | 83% | 85% | 0% | 0% | 58% | 0% |
| COc1cc(Nc2nccc(N3CCC(NC(=O)Nc4ccc5c(c4)OCO5)C3)n2)cc(OC)c1OC (stereo not shown) [GSK1379766] | 98.8% | 0% | 0% | 40% | 12% | 0% | 0% | 14% | 66% | 0% |
| COc1cccc2c(-c3ccncc3)c(-c3ccc(F)cc3)nn12 [GW468513] | 33% | 0% | 0% | 0% | 84% | 78% | 0% | 22% | 0% | 6% |
| CCn1c(-c2nonc2N)nc2c(-c3ccccc3)ncc(OCCCN)c21.O=C(O)C(F)(F)F.O=C(O)C(F)(F)F [GSK260205] | 92.8% | 0% | 20% | 7% | 21% | 95.7% | 0% | 0% | 1% | 9% |
| CCNC(=O)/C=C/c1n[nH]c2cc(Sc3ccccc3C(=O)NC)ccc12 | 45% | 0% | 7% | 20% | 13% | 56% | 0% | 0% | 1% | 0% |
| Cl.N#CCc1ccc(Nc2nccc(Nc3ccc(Oc4ccccc4)cc3)n2)cc1 [GW639905] | 99.9% | 0% | 0% | 0% | 0% | 0% | 0% | 0% | 33% | 0% |

| Compound | %Inh (MEK5) | %Inh (MEK6) | %Inh (MELK) | %Inh (MERTK) | %Inh (MET) | %Inh (MINK) | %Inh (MKK7) | %Inh (MKNK1) | %Inh (MKNK2) | %Inh (MLCK) |
| --- | --- | --- | --- | --- | --- | --- | --- | --- | --- | --- |
| CC(C)c1nc(-c2ccc(F)c(NS(=O)(=O)c3c(F)cccc3F)c2)c(-c2ccnc(Nc3ccc(N4CCOCC4)nc3)n2)s1 [GSK1804250] | 100% | 22% | 45% | 54% | 70% | 26% | 15% | 21% | 11% | 0% |
| Cc1ccccc1CC(=O)N1CCc2cc(-c3cn(C)c4ncnc(N)c34)ccc21 [GSK2603346] | 99.9% | 73% | 7% | 46% | 70% | 0% | 0% | 7% | 55% | 6% |
| O=C(Nc1n[nH]c2nc(-c3ccccc3O)ccc12)C1CC1 [SB-711880] | 63% | 0% | 0% | 27% | 0% | 74% | 0% | 0% | 38% | 57% |
| c1ccc(Oc2ccc(Nc3ccnc4cc(-c5ccc(CN6CCCCC6)o5)ccc34)cc2)nc1 [GW567143] | 100% | 0% | 0% | 50% | 11% | 25% | 0% | 7% | 37% | 0% |
| Cn1cc(-c2ccc3c(c2)CCN3C(=O)Cc2cc(F)cc(C(F)(F)F)c2)c2c(N)ncnc21 [GSK2635225] | 33% | 0% | 0% | 63% | 21% | 7% | 4% | 0% | 2% | 0% |
| CCNc1nccc(-c2c(-c3ccc(F)cc3)ncn2C2CCN(C)CC2)n1 | 19% | 15% | 11% | 25% | 0% | 30% | 0% | 0% | 0% | 0% |
| Cc1nn2c(=O)cc(N3CCO[C@H](C)C3)nc2n1Cc1cccc(Cl)c1Cl [GSK2373693] | 19% | 0% | 2% | 17% | 0% | 0% | 0% | 0% | 19% | 0% |
| Nc1ncc(-c2ccc3nccc(-c4ccncc4)c3c2)cc1S(=O)(=O)N1CCCCC1 [GSK1693850] | 50% | 12% | 36% | 35% | 0% | 31% | 0% | 2% | 6% | 0% |
| Cc1ccc(-c2ccc3occ(-c4ccc(S(C)=O)cc4)c3c2)nn1 (stereo not shown) | 0% | 0% | 0% | 0% | 0% | 0% | 0% | 0% | 0% | 5% |
| Cc1ccc(O)cc1Nc1ccnc2cc(-c3ccc(CN4CCCCC4)o3)ccc12 [GW557777] | 97.9% | 15% | 0% | 13% | 0% | 38% | 0% | 0% | 0% | 0% |
| CC(=O)Nc1cn2nc(Oc3cccc(NC(=O)c4cccc(C(F)(F)F)c4)c3)ccc2n1 | 93.3% | 5% | 20% | 73% | 16% | 22% | 0% | 0% | 0% | 0% |
| COc1cccc(NC(=O)NCCNc2ccnc(Nc3ccc(F)cc3)n2)c1 [GSK1379879] | 40% | 0% | 0% | 0% | 0% | 2% | 30% | 12% | 7% | 0% |
| CN(c1ccc(F)c(NC(=O)c2cccc(OC(C)(C)C#N)c2Cl)c1)c1ccc2nc(NC(=O)C3CC3)sc2n1 | 99.8% | 0% | 0% | 30% | 24% | 54% | 39% | 0% | 22% | 0% |
| CN(C)CCOc1ccc(-c2cc(-c3ccc(Cl)c(O)c3)c(-c3ccncc3)[nH]2)cc1.Cl.Cl [SB-684387] | 21% | 0% | 15% | 0% | 43% | 36% | 0% | 7% | 4% | 13% |
| COc1cccc(C2=C(Nc3cccc(O)c3)C(=O)NC2=O)c1 [SB-390771] | 71% | 2% | 27% | 18% | 21% | 18% | 20% | 11% | 5% | 0% |
| CN(C)c1ncnc2nc[nH]c12 [SKF-31736] | 51% | 0% | 0% | 10% | 0% | 2% | 20% | 0% | 0% | 0% |
| Cc1cc(-c2ccnc(Nc3cccc(C#N)c3)n2)cc(C)c1O [GSK1440913] | 23% | 35% | 0% | 42% | 38% | 52% | 36% | 2% | 2% | 77% |
| Nc1cccc(-c2ccc3c(N)n[nH]c3c2)c1 [GSK2193613] | 64% | 0% | 0% | 0% | 6% | 73% | 0% | 2% | 64% | 95.4% |
